Rows were chosen to be rich in hits. Some 5.7% of all compounds tested hit in one or more screens of this group.
KB-3-1 cytotox: kills parental KB-3-1 adenocarcinoma cells; KB-3-1 viability, CellTiter-Glo ATP luminescence, 72 h; 1.4% of 400,000 active; Potency, µM (doses to about 46.1 µM), usual class: cytotoxic; AID 1347075; further: nearly all actives have a fitted effect of over 60% in size
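Cytotoxicity measured as CellTiter-Glo luminescence after 72 h at 37 C. Compound titrations were pinned onto drug-naive KB-3-1 parental adenocarcinoma cells grown in DMEM with 10% FBS, and normalized data fitted to concentration-response curves.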
KB-V1 MDR tox: kills drug-selected multidrug resistant KB-V1 cells; AID 1347076; Potency, µM (series often up to 46.1 µM), usual class: cytotoxic; KB-V1 MDR cells viability, CellTiter-Glo, 72 h; 3.4% of 400,000 active; further: nearly all actives have a fitted effect of over 60% in size
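Luminescent ATP read-out (CellTiter-Glo, 10 min) measures survival of drug-selected KB-V1 MDR cells after 72 h, 37 degrees C compound exposure. Medium: phenol-red-free DMEM, 10% FBS. Values from fitted concentration-response curves.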
HT1080 IDH1KD tx: HT-1080 IDH1 knockdown cell toxicity (counter line) | HT-1080 IDH1 knockdown viability, ATP luminescence, 48 h | Potency, µM (series often up to 46.1 µM), for inactives: at the highest dose activity, negative = toxicity, usual class: cytotoxic | 2% of 360,000 active | AID 686971;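 further: 0% = DMSO wells and -100% = cell-free medium wells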
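Knockdown cells (IDH1KD HT-1080) received compounds 2 h after plating at 750 cells/well and were kept 48 h at 37 °C in 5% FBS RPMI. A CellTiter-Glo luminescence read gave % activity for curve fitting.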
HT1080-NT tox: kills 2HG-producing HT-1080-NT fibrosarcoma cells | Potency, µM (series often up to 46.1 µM), for the others: top-dose activity, negative = less viability, hits mostly cytotoxic | 1.6% of 360,000 active | HT-1080-NT fibrosarcoma viability, CellTiter-Glo ATP luminescence, 48 h;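 further: NT is the 2HG producing partner of a matched IDH1 knockdown line; 0% = DMSO-treated cells and -100% = media-only wells without cells; nearly all actives have a fitted effect of over 55% in size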
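750 cells/well, RPMI + 5% FBS; 2 h settle, compound pin-transfer, 48 h at 37 degrees C. CellTiter-Glo 10 min RT, luminescence. Normalized to DMSO and media-only wells.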
An asterisk follows results filed as active; i = inactive; ? = inconclusive; · = not tested or not shown; ! = a repeat was not active. The call rests on the fitted dose curve; in most records, active means well fitted curve in the direction sought with a large enough effect; inconclusive means small, poorly fitted or top-dose-only effect, or another doubt; inactive means no such curve, though single readings can be large; an effect the other way counts as inactive or inconclusive. Unless noted, on the % scale 0 is the no-effect control and ±100 the full control effect; potency means the concentration at half of the fitted maximal effect.

SMILES	KB-3-1 cytotox	KB-V1 MDR tox	HT1080 IDH1KD tx	HT1080-NT tox
Cc1ccc(N2CCN(C(=O)c3cnn(-c4ccc(F)cc4F)c3C3CCN(C(=O)OC(C)(C)C)CC3)CC2)c(C)c1	i	i	·	·
COc1cccc(CN2C(=O)[C@H]3Cc4c([nH]c5ccccc45)C(C)(C)N3C2=O)c1	i	16µM*	·	·
COc1cccc(NC(=O)c2sc3nc(C)c(C(=O)Nc4ccc(C)cc4C)c(-c4ccc(C)o4)c3c2N)c1	i	i	·	·
Cc1ccc(Cl)cc1N1CCN(C(=O)c2cn(C)c3ccc(S(=O)(=O)N4CCCC4)cc3c2=O)CC1	i	i	·	·
COc1cccc(N2CCN(CC(=O)Nc3nc4c(s3)CC(C)CC4)CC2)c1 (stereo not drawn)	i	18µM*	-23%	-9%
CC(=O)Nc1c(Cl)c(Cl)c2c(c1Cl)C(=O)c1cc(Cl)ccc1-2	21µM*	15µM*	16%	3%
Cc1nn(Cc2c(Cl)cccc2Cl)c(C)c1NC(=O)c1cc(C(C)C)on1	?	?	23µM*	?
Fc1ccccc1COc1cccc(/C=N/n2cnnc2)c1	i	13µM*	4%	-3%
COc1ccc(OC)c(/C=N\Nc2nccs2)c1	i	i	-19%	-26%
Cc1cccc(-n2c(=O)c3c4c(sc3n3cnnc23)CCCC4)c1	i	?	·	·
Cc1cccc(CNC(=O)c2ccc(NC(=O)N3CCSc4ccccc43)cc2)c1	i	i	·	·
Cc1nn(C)c(C)c1CNC(=O)c1nn2c(c1Cl)NC(c1cccs1)CC2C(F)(F)F (stereo not drawn)	?	9.2µM*	?	?
COc1ccccc1-n1cnc2cc(NS(=O)(=O)c3ccc(Br)cc3)ccc21	i	12µM*	?	-15%
COc1ccc(NC(=O)CSc2nnc(-c3ccccn3)n2N)cc1Cl	i	16µM*	-22%	-2%
COC(C(=O)Nc1ccc(S(=O)(=O)Nc2cccc3ccccc23)cc1)c1ccccc1 (stereo not drawn)	i	18µM*	-21%	-13%
C[n+]1c2n(c3ccccc31)N=C(c1cc(C(C)(C)C)c(O)c(C(C)(C)C)c1)CS2	4.1µM*	i	7.3µM*	23µM*
N#C/C(=N\O)c1nc2ccccc2s1	i	i	-3%	7%
Cc1cccc(N2CCN(C(=O)CN3C(=O)COc4ccc(S(=O)(=O)N5CCC(C)CC5)cc43)CC2)c1C	i	i	·	·
Cc1ccc(C)c(OCc2cc(C(=O)N(C)Cc3nccn3C)no2)c1	i	13µM*	0%	-17%
O=C(C[N+]12CN3CN(CN(C3)C1)C2)c1ccc(Br)cc1	i	i	·	·
C=CCn1c(=NC(=O)c2ccc(S(=O)(=O)N3CCc4ccccc4C3)cc2)sc2cc(S(N)(=O)=O)ccc21	i	?	21µM*	13µM*
CCCCn1c(=N)n(CC(O)COc2cccc(C)c2)c2ccccc21 (stereo not drawn)	21µM*	21µM*	?	?
Cc1ccnc(NC(=O)c2ccc3c(c2)OCO3)c1	16µM*	18µM*	?	?
O=S(=O)(c1ccc(Br)cc1)N1CCCC1c1nc2ccccc2s1 (stereo not drawn)	i	?	-15%	4%
CCCCc1nn2c(=O)cc(COC(=O)c3ccccc3C)nc2s1	i	i	·	·
SMILES	KB-3-1 cytotox	KB-V1 MDR tox	HT1080 IDH1KD tx	HT1080-NT tox
CN(Cc1ccccc1)C(=O)CSc1nc2c(c(C(F)(F)F)n1)CCc1ccccc1-2	18µM*	?	1%	0%
Cc1[nH]c(=O)[nH]c(=O)c1C1N2CC3(C(C)C)CN1CC(C(C)C)(C2)C3=O (stereo not drawn)	i	i	·	·
Cc1ccc(C(=O)N2CCN(c3cccc(C)c3C)CC2)o1	16µM*	?	?	?
CC(=O)N1c2ccc(S(=O)(=O)NCCc3ccc(Cl)cc3)cc2CC1C (stereo not drawn)	i	i	-8%	-23%
O=C(NCc1ccccn1)c1cc(-c2ccccc2Cl)nc2ccccc12	i	18µM*	9%	5%
COc1ccc(C(C)(C)C)cc1NC(=O)Nc1ccc2c(c1)OCO2	i	23µM*	?	-1%
Nc1ccc(Cn2ccc3c4c(N)nc(N)nc4ccc32)cc1	?	?	0.033µM*	0.52µM*
CC1(C)c2[nH]c3ccccc3c2C[C@H]2C(=O)N(Cc3cccc(F)c3)C(=O)N21	?	i	·	·
